Several values for one entry are separate records, joined by “and”; a condition that tells them apart may be missing. Identical values can stand only once. Inconclusive results are not listed. Activity calls are given as the source filed them. Unless noted, calls come from the whole dose curve; as a rule, active = well fitted curve in the direction sought with a large enough effect; inconclusive = small, poorly fitted or top-dose-only effect, or another doubt; inactive = no such curve, though single readings can be large; an effect the other way counts as inactive or inconclusive.
Assays:
[1] = qHTS Assay for Identifying Gametocytocidal Compounds (AID 743244); note: potency is the fitted concentration of half-maximal effect;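 for max response: % is set by controls: 0 for no effect and ±100 for the full control effect; actives lower the fluorescent signal which means gametocytes are killed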; conditions: P. falciparum 3D7 stage III-V gametocytes, alamarBlue, 72 h; max response: stronger effect = lower value
Summary of the method: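 Fluorescence at Ex 525/Em 598 nm, recorded 24 h after alamarBlue addition, reports residual metabolic activity of 3D7 gametocytes (stages III–V) following 72 h compound exposure at 37 °C, 5% CO2.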

[2] = qHTS assay for measurement of the activity of small molecule inhibitors on Zika virus induced Caspase-3 activity in human iPSC derived neural progenitor cells (hNPCs) (AID 1224857); conditions: hNPCs ZIKV-induced caspase-3/7, Caspase-Glo luminescence, 6 h; series mostly up to 45.7 µM; note: % of control where 0% means no effect; nearly all actives have a fitted effect of over 65% in size
Summary of the method: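 Zika virus (2 FFU/cell) infection of human iPSC-derived NPCs, 6 h, following 1 h compound preincubation. Read-out: Caspase-Glo 3/7 luminescence.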

[3] = qHTS assay for measurement of the activity of small molecule inhibitors on Zika virus induced Caspase-3 activity in human astrocytoma cells (AID 1224859); conditions: SNB-19 ZIKV-induced caspase-3/7, luminescence, 6 h; series mostly up to 45.7 µM;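 note: plate controls were ZIKV-infected untreated cells for no effect and uninfected cells for full effect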
Summary of the method: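 Caspase activation in ZIKV-infected SNB-19 cells (2 FFU/cell, 6 h) measured by Caspase-Glo 3/7 luminescence after 30 min RT; compound pre-incubated 1 h; normalised to uninfected and infected controls.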

[4] = qHTS assay to identify small molecule inhibitors of chordoma cells - UCH-1 (AID 1259355); conditions: UCH-1 chordoma viability, CellTiter-Glo, 48 h, combination, with auranofin plus four topoisomerase inhibitors; series mostly up to 46.1 µM; note: % is set by controls: 0 for no effect and ±100 for the full control effect; nearly all actives have a fitted effect of over 55% in size
Summary of the method: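 Luminescent ATP read-out (CellTiter-Glo, 30min at room temperature) measured viability of UCH-1 cells exposed for 48hr to test drugs at 15 concentrations, co-dosed with a five-agent combination of auranofin, camptothecin, doxorubicin, rubitecan and topotecan.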

[5] = qHTS assay to identify small molecule inhibitors of chordoma cells - UCH-2 (AID 1259356); conditions: UCH-2 chordoma viability, CellTiter-Glo ATP luminescence, 48 h; series mostly up to 46.1 µM; note: % is set by controls: 0 for no effect and ±100 for the full control effect
[6] = P-glycoprotein substrates identified in KB-8-5-11 adenocarcinoma cell line, qHTS therapeutic library screen (AID 1346987); conditions: KB-8-5-11 (P-gp overexpressing) viability, CellTiter-Glo, 72 h; series mostly up to 44.5 µM; note: % is set by controls: 0 for no effect and ±100 for the full control effect; nearly all actives have a fitted effect of over 65% in size
Summary of the method: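 KB-8-5-11, a colchicine-selected P-gp-overexpressing KB-3-1 subline, was grown without colchicine for the assay. Cells were seeded at 500 cells/well, dosed in concentration-response and incubated 72 h at 37 degree C, 5% CO2. Viability was read by CellTiter-Glo luminescence.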

[7] = qHTS assay for cell viability of HEK293 cells (AID 743288); conditions: ATP luminescence (CellTiter-Glo), 18 h, stronger effect = lower value; note: % is set by controls: 0 for no effect and ±100 for the full control effect; nearly all actives have a fitted effect of over 50% in size
Summary of the method: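 Parental HEK293 cells, 2,000 per well, preincubated at least 5 h at 37 C, then exposed to compounds in DMSO for 18 h at 37 C. Viability by CellTiter-Glo ATP luminescence after 30 min at room temperature.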

[8] = qHTS assay for cell viability of the p53RE-bla HCT-116 cell line (AID 743292); conditions: p53RE-bla HCT-116 viability, ATP luminescence, 16 h; series mostly up to 95 µM; note: % is set by controls: 0 for no effect and ±100 for the full control effect; nearly all actives have a fitted effect of over 55% in size
Summary of the method: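 HCT-116 p53RE-bla cells seeded 4,000/well; 5 h at 37 C; compound (DMSO) added; 16 h at 37 C; CellTiter-Glo added, 30 min RT; luminescence read.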

[9] = qHTS profiling for inhibitors of Plasmodium falciparum (3D7) proliferation (AID 743322);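 note: infected erythrocytes exposed to compound for 72 h before lysis; 100% = DMSO vehicle wells and 0% = 0.29 µM artemisinin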; conditions: P. falciparum 3D7 proliferation; at 28.7 µM (top of the series) unless noted
Summary of the method: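 Erythrocytes infected with P. falciparum (0.3% parasitemia, 2.5% hematocrit) incubated with compounds 72 h at 37 C, 5% CO2. Lysis with saponin/Triton buffer containing SYBR Green I, overnight at room temperature in the dark; DNA fluorescence (485/535 nm) normalised to 0.29 uM artemisinin and DMSO.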

[10] = qHTS profiling for inhibitors of Plasmodium falciparum (DD2) proliferation (AID 743323; call rule not given here); conditions: lower = more inhibition; at 28.7 µM (top of the series) unless noted
Summary of the method: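 SYBR Green fluorescence (ex 485, em 535 nm) of lysed cultures gives parasite DNA content; wells normalized to artemisinin (0.29 uM) and DMSO controls. Infected red cells: 0.3% parasitemia, 2.5% hematocrit, 72 h, 37 C.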

CCC(CC)(CC(=O)Nc1cccc(/C=C/c2nc(C3CCC3)cs2)c1)C(=O)O
inactive: max response [1] 48.4% | Potency [2] | outcome [3] | Potency [4] | Potency [5] | Potency [6]

C=C[C@H]1CN2CC[C@H]1C[C@@H]2[C@@H](O)c1ccnc2ccc(OC)cc12
inactive: max response [7] -3.56% | outcome [8] | Potency [2] | outcome [3] | Potency [4] | Potency [5] | Potency [6]

CCOc1ccccc1C(N)=O
inactive: max response [1] 14% | max response [7] 9.95% | outcome [8] | Potency [2] | outcome [3] | Potency [4] | Potency [5] | Potency [6]

C/C=C/c1ccc(O)c(OC)c1
inactive: max response [1] 26.3% | max response [7] -4.69% and 11.4% | outcome [8] | Potency [2] | outcome [3] | Potency [4] | Potency [5] | Potency [6]

C[N+]1(CC2COC(c3ccccc3)(C3CCCCC3)O2)CCCCC1 (configuration not stated)
active: Potency [1] 11.2 µM
inactive: Potency [2] | outcome [3] | Potency [4] | Potency [5] | Potency [6]

NCCNc1cccc2ccccc12
inactive: max response [7] -10.4% and -20.5% | outcome [8] | Potency [2] | outcome [3] | Potency [4] | Potency [5] | Potency [6]

C[N+]1(C)CCC(=C(c2ccccc2)c2ccccc2)CC1
inactive: Potency [2] | outcome [3] | Potency [4] | Potency [5] | Potency [6]
22.2% [at 18.4 µM]: activity, percent of control [10]
4.05% [at 18.4 µM]: remaining parasite growth % (stronger effect = lower value) [9]

CCCCCCCC/C=C\CCCCCCCCN
inactive: max response [1] -6.53% | max response [7] -0.943% | outcome [8] | Potency [2] | outcome [3] | Potency [4] | Potency [5] | Potency [6]
